The text below walks through data of PubChem BioAssay.

Activity calls are given as the source filed them.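 How the source made its calls, unless noted: active means compounds whose cell count with miR-34 switched on is under 0.7 times the count with it off; inactive means the rest.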
Further: test concentration not given here.

The first test can be described thus: sensitizers of A549 cells to miR-34 induction, primary screen, imaging, A549 dox-inducible miR-34, nuclei and caspase counts (AID 1347080). Particulars: A549 miR-34 inducible, Hoechst nuclei count, 48 h; stronger effect = lower value; cell number ratio, induced over uninduced.
Consider `O=C(Nc1ccc2c(c1)CCN(Cc1ncn[nH]1)C2)c1ccccc1-c1ccc(C(F)(F)F)cc1`, for which the fold change is 1.03 (inactive).
Regarding `Cc1cc(OCc2nnc(SC3CCCC3)n2-c2cccnc2)ccc1-c1ccc(S(C)(=O)=O)cc1`, the fold change was 0.88 (inactive).
Take `CCC(CC)CC1(C(=O)Nc2ccccc2SC(=O)C(C)C)CCCCC1`: the fold change is 0.89 (inactive).
Turning to `O=C(Nc1cccc(Cl)c1)Nc1ncc(CCNc2ncnc3ccsc23)s1`, the fold change is 1.06 (inactive).

The same test, now with this note: A549 miR-34 inducible, Hoechst nuclei count, 48 h; measured here: relative caspase fold change +Dox/-Dox.
For the molecule `O=C(Nc1ccc2c(c1)CCN(Cc1ncn[nH]1)C2)c1ccccc1-c1ccc(C(F)(F)F)cc1`, the fold change came to 1.06.
As to `Cc1cc(OCc2nnc(SC3CCCC3)n2-c2cccnc2)ccc1-c1ccc(S(C)(=O)=O)cc1`, the fold change came out at 0.499.
`CCC(CC)CC1(C(=O)Nc2ccccc2SC(=O)C(C)C)CCCCC1`: the fold change was found to be 0.858.
As for `O=C(Nc1cccc(Cl)c1)Nc1ncc(CCNc2ncnc3ccsc23)s1`, the fold change turned out to be 1.09.

The same test, now with this note: A549 miR-34 inducible, Hoechst nuclei count, 48 h; measured here: total cells with miR-34 induction; stronger effect = lower value.
For `O=C(Nc1ccc2c(c1)CCN(Cc1ncn[nH]1)C2)c1ccccc1-c1ccc(C(F)(F)F)cc1`, the cell count was 8100.
As for `Cc1cc(OCc2nnc(SC3CCCC3)n2-c2cccnc2)ccc1-c1ccc(S(C)(=O)=O)cc1`, the cell count was 1100.
Regarding `CCC(CC)CC1(C(=O)Nc2ccccc2SC(=O)C(C)C)CCCCC1`, the cell count was determined as 9550.
The same measure, in the same setting: the value for `O=C(Nc1cccc(Cl)c1)Nc1ncc(CCNc2ncnc3ccsc23)s1` was 2320.

Still in this test, the particulars now being: A549 miR-34 inducible, Hoechst nuclei count, 48 h; measured here: total cells without miR-34 induction.
Regarding `O=C(Nc1ccc2c(c1)CCN(Cc1ncn[nH]1)C2)c1ccccc1-c1ccc(C(F)(F)F)cc1`, the cell count came out at 7840.
Turning to `Cc1cc(OCc2nnc(SC3CCCC3)n2-c2cccnc2)ccc1-c1ccc(S(C)(=O)=O)cc1`, the cell count is 1250.
`CCC(CC)CC1(C(=O)Nc2ccccc2SC(=O)C(C)C)CCCCC1`: the cell count is 10700.
In the case of `O=C(Nc1cccc(Cl)c1)Nc1ncc(CCNc2ncnc3ccsc23)s1`, the cell count is 2200.

A further test is described as follows: survival rescue of mitochondrial mutant cells in low glucose, primary screen, MELAS cybrids, Rieske KO mouse fibroblasts, CellTiter-Glo (AID 1508586;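 active means mean z-score across replicates of 1.96 or higher in either the MELAS or the Rieske mutant cell line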;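 further: z relative to plate mean and SD of compound and empty wells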). Particulars: MELAS cybrid survival, CellTiter-Glo 48 h, stronger effect = higher value. Background: Cellular ATP, detected with luciferase, serves as a proxy for viable cell number.
Turning to `Cc1cc(OCc2nnc(SC3CCCC3)n2-c2cccnc2)ccc1-c1ccc(S(C)(=O)=O)cc1`, the z-score was 0.698 (inactive).
On to `CCC(CC)CC1(C(=O)Nc2ccccc2SC(=O)C(C)C)CCCCC1`, for which the z-score was -0.325 (inactive).
Take `O=C(Nc1cccc(Cl)c1)Nc1ncc(CCNc2ncnc3ccsc23)s1`: the z-score is -0.144 (inactive).

The same test, now with this note: Rieske KO mouse fibroblast survival, CellTiter-Glo 72 h.
The molecule `Cc1cc(OCc2nnc(SC3CCCC3)n2-c2cccnc2)ccc1-c1ccc(S(C)(=O)=O)cc1` had a z-score of -0.0239.
The molecule `CCC(CC)CC1(C(=O)Nc2ccccc2SC(=O)C(C)C)CCCCC1` had a z-score of 1.25.
As to `O=C(Nc1cccc(Cl)c1)Nc1ncc(CCNc2ncnc3ccsc23)s1`, the z-score was -1.82.
